Unmarked numbers belong to inactive results. The source made the active and inactive calls. Unless noted, the rule behind the calls is not given here.

A short description of test [1]: antimalarial activity against Dd2 strain (AID 2302;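 active = growth inhibition above 50% at the single 2 µM test dose, taken to imply half-maximal potency below 2 µM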;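 note: 0% = DMSO untreated growth and 100% = chloroquine plus artemisinin killed control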). To be noted: P. falciparum Dd2 in RBCs, LDH growth readout, 72 h; at 2 µM; hits give high values.
A short description of test [2]: HepG2 cytotoxicity, primary screen, cytotoxicity control for P. falciparum antimalarial project, cell-based, ATP luminescence (AID 2303;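 active = inhibition above 50%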;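 note: 0% = DMSO wells and 100% = digitonin-killed cells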). To be noted: HepG2 viability, 24-48 h, at 10 µM, hits give high values.
Test [3] has as its target L-lactate dehydrogenase (Plasmodium falciparum (isolate CDC / Honduras)) (UniProt Q27743). Put plainly: PfLDH activity inhibition – cell lysate, 3D7 strain, counter-screen for P. falciparum growth inhibition project (AID 2304).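 Note: 0% = vehicle and 100% = reference inhibitor.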 To be noted: P. falciparum 3D7 crude extract, LDH APAD/NBT absorbance; at 2 µM; hits give high values.
Test [4] is described as follows: inhibition of 3D7 malaria parasite growth – strain 3D7 (AID 2306).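 Note: 0% = DMSO wells and 100% = chloroquine plus artemisinin control wells.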 The following applies: P. falciparum 3D7 erythrocytic growth, LDH absorbance, 72 h; at 2 µM; hits give high values.

Sequence of L-lactate dehydrogenase (Plasmodium falciparum (isolate CDC / Honduras)) (Q27743 whole entry, looked up): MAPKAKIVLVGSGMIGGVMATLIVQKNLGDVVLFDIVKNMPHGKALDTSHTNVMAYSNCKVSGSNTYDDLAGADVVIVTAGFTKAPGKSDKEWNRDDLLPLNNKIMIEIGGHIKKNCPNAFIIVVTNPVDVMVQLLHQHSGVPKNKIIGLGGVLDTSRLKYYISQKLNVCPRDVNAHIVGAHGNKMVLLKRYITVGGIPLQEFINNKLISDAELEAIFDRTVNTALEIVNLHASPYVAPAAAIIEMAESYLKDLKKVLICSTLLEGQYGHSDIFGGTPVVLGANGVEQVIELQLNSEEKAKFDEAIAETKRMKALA

The term inhibition denotes the change of the read-out against control, counted positive when it falls. Regarding `Oc1ccc(C=NNC(=S)Nc2cccc3ccccc23)c(O)c1`, the results for the growth inhibition in test [1] and in test [4] were 72% (active) and 89% (active), respectively. The inhibition was 8% in test [2] and -4% in test [3].

Regarding `CCOc1cc(C=Cc2nc3ccccc3c(=O)[nH]2)cc(Cl)c1O`, the growth inhibition is 90% (active) in test [1] and 83% (active) in test [4]. The inhibition was 25% in test [2] and 2% in test [3].

`CCn1c(C=Cc2cc(Br)ccc2O)nc2ccccc2c1=O`: the growth inhibition in test [1] and in test [4] was 95% (active) throughout. Also, the values for the inhibition in test [2] and in test [3] were 6% and -5%, respectively.

For `CC(C)C[C@@H](C(=O)N[C@H](C(=O)Nc1nccs1)C(C)(C)C)[C@H](CCC(F)(F)F)N(O)C=O`, the growth inhibition in test [1] is 71% (active); in test [4] it was 97% (active). The inhibition was 11% in test [2] and 5% in test [3].

`NC(N)=NN=Cc1c[nH]c2ccc(-c3ccccc3)cc12`: the growth inhibition in test [1] was 61% (active); in test [4], 84% (active). Besides, the inhibition in test [2] is 15%; in test [3], -2%.

Consider `COc1cc(C=NNc2ccnc3cc(Cl)ccc23)ccc1O`, for which the figures for the growth inhibition in test [1] and in test [4] were 100% (active) and 101% (active), respectively. In addition, the inhibition in test [2] was 15%; in test [3], -7%.

`CCC[C@@H]([C@@H](CC1CCCCC1)C(=O)N[C@H](C(=O)Nc1nccc(N)n1)C(C)(C)C)N(O)C=O`: the results for the growth inhibition in test [1] and in test [4] were 82% (active) and 96% (active), respectively. Further, the inhibition is 25% in test [2] and 5% in test [3].

In the case of `Cc1cc(C)c2c(c1)C(=NO)CCN2`, the growth inhibition was 2% in test [1] and 94% (active) in test [4]. Moreover, the values for the inhibition in test [2] and in test [3] were 2% and 7%, respectively.

In the case of `Cc1ccc(-c2cncc(-c3cc(NC4CCN(Cc5ccccc5)CC4)nc(-c4ccccc4)n3)c2)cc1`, the growth inhibition in test [1] was 66% (active); in test [4], 100% (active). For the same compound, the values for the inhibition in test [2] and in test [3] were -2% and -4%, respectively.

Consider `Oc1cccc(-c2nc3ccc(C4=N[C@H]5CCCC[C@H]5N4)cc3[nH]2)c1`, for which the growth inhibition in test [1] was 97% (active); in test [4], 98% (active). Moreover, the inhibition in test [2] is -3%; in test [3] it was 1%.

Turning to `Cc1[nH]c2ccccc2c1C=NNc1nc(Nc2ccccc2)nc(Nc2ccccc2)n1`, the figures for the growth inhibition in test [1] and in test [4] were 23% and 87% (active), respectively. Further, the inhibition in test [2] is 3%; in test [3] it was 6%.

On to `CC[C@@H]([C@@H](CC(C)C)C(=O)N[C@@H](CCCCNC(=O)OCc1ccccc1)C(=O)Nc1ccccn1)N(O)C=O`, for which the growth inhibition was 99% (active) in test [1] and 98% (active) in test [4]. Besides, the inhibition was -7% in test [2] and -8% in test [3].

With `O=[N+]([O-])c1ccc(C=NO)nc1`, the figures for the growth inhibition in test [1] and in test [4] were 98% (active) and 80% (active), respectively. Moreover, the inhibition is 80% (active) in test [2] and 2% in test [3].

`COc1cc(-c2nc(-c3ccc4c(c3)CCC4=NO)c(-c3ccncc3)[nH]2)ccc1OCCN1CCCCC1`: the figures for the growth inhibition in test [1] and in test [4] were 80% (active) and 101% (active), respectively. In addition, the inhibition in test [2] was 75% (active); in test [3], 1%.

On to `O=C(/C=C/c1ccc(Cl)c(Cl)c1)NCCCCCN1CC[C@H](c2c[nH]c3ccccc23)[C@@H](O)C1`, for which the growth inhibition in test [1] was -2%; in test [4], 99% (active). Also, the values for the inhibition in test [2] and in test [3] were 34% and -3%, respectively.

On to `CN(C)c1cc(NN=Cc2cc(Cl)ccc2O)nc(N(C)C)n1`, for which the growth inhibition in test [1] and in test [4] was 98% (active) each time. The values for the inhibition in test [2] and in test [3] were 3% and 0%, respectively.

With `CN(C)C[C@H](O)[C@@H](c1ccccc1)c1ccc(Cl)cc1`, the growth inhibition in test [1] was 4%; in test [4], 99% (active). In addition, the figures for the inhibition in test [2] and in test [3] were 4% and 2%, respectively.

For `CN(C)c1nc(NCc2ccccc2)nc(NN=Cc2cc([N+](=O)[O-])ccc2O)n1`, the growth inhibition in test [1] was 90% (active); in test [4], 100% (active). Further, the inhibition in test [2] is 48%; in test [3], -5%.
